Bioassay records deposited in PubChem by National Center for Advancing Translational Sciences (NCATS).
CtBP-E1A inh: qHTS Assay for Inhibitors of the CtBP/E1A Interaction; AlphaScreen GST-E1A/His-CtBP binding, 1536-well; active compounds read low; CtBP / adenovirus E1A interaction (AlphaScreen); activity change, % (concentration not given with the values); AID 651724, 2012; 0.49% of 340,000 active; in the data active = activity change below about -65%; inconclusive = mostly about -30% to -63%; also: % is scaled to controls: 0 for no effect and ±100 for the full control effect
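AlphaScreen with 125 nM GST-E1A and 125 nM His-CtBP (5X stocks) in Tris pH 8.0, 300 mM NaCl, BSA, Tween 20, TCEP. Compounds preincubated 2 h at 37 deg C, then glutathione donor/nickel acceptor beads added for 1 h at 37 deg C in dark.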
Six1-Eya2 inh: qHTS Assay for Inhibitors of the Six1/Eya2 Interaction. AlphaScreen GST-Six1/His-Eya2 binding, biochemical; active compounds read low. activity change, % (test concentration not listed). 0.56% of 360,000 active; in the data active = activity change below about -65%; inconclusive = mostly about -30% to -63%; also: % is scaled to controls: 0 for no effect and ±100 for the full control effect
Target sequence (O00167 whole entry, looked up): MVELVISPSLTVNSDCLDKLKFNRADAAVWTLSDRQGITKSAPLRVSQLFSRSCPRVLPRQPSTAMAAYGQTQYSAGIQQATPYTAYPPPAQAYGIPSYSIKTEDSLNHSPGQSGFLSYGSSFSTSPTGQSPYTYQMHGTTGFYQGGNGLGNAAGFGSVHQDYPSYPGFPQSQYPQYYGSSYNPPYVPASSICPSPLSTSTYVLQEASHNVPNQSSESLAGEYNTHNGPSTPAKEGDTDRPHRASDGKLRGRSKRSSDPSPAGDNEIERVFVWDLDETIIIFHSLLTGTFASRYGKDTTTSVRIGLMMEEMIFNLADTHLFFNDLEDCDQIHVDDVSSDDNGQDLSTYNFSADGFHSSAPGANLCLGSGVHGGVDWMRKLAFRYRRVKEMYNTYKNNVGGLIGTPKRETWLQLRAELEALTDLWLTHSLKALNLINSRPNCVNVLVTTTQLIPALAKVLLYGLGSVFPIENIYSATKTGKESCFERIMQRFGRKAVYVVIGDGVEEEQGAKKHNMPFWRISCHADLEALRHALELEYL
Target sequence (Q15475 whole entry, looked up): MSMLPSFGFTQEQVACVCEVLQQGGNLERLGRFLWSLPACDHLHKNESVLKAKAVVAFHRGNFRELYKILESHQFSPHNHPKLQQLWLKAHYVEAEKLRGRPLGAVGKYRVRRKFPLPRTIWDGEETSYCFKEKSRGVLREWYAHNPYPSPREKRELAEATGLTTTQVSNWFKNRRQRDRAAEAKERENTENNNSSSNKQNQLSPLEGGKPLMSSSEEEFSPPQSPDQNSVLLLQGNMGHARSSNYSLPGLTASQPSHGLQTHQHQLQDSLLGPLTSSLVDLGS
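AlphaScreen with GST-Six1 and His-Eya2 (5X mix: 250 nM and 500 nM), glutathione donor and nickel acceptor beads; buffer 50 mM Tris pH 8.0, 300 mM NaCl, 1 mM TCEP; 1 h at 37 C in the dark.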
TDP1 block: qHTS Assay for Inhibitors of Tyrosyl-DNA Phosphodiesterase (TDP1); 0.28% of 350,000 active; recombinant TDP1, AlphaScreen DNA substrate cleavage; Tyrosyl-DNA phosphodiesterase 1 (Homo sapiens), Q9NUW8; Potency, µM (titrated, usually from 130 µM), without a hit: top-dose activity change, negative = inhibition, actives largely listed as inhibitors; AID 485290, 2010; also: potency is read from the fitted curve at half-maximal effect; % is scaled to controls: 0 for no effect and ±100 for the full control effect; nearly all actives have a fitted effect of over 40% in size
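Steps: enzyme plus compound, 15 min RT; add biotin/phosphotyrosine-FITC oligonucleotide (15 nM final), react 5 min; add donor/acceptor beads (10 ug/ml final), 10 min; read AlphaScreen. Tdp1 at 1 nM final.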
BAZ2B block: qHTS Assay for Inhibitors of BAZ2B | Bromodomain adjacent to zinc finger domain protein 2B (Homo sapiens), Q9UIF8 | 4.4% of 360,000 active | AID 504333, 2011 | AlphaScreen BAZ2B-H3K14Ac peptide displacement | Potency, µM (highest dose often 114 µM), inactives show at the highest dose activity change, negative = inhibition, usual class: inhibitors; also: potency is read from the fitted curve at half-maximal effect; % is scaled to controls: 0 for no effect and ±100 for the full control effect; nearly all actives have a fitted effect of over 60% in size
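Complex of BAZ2B and biotin-H3K14Ac (50 nM apiece) forms over 30 min at RT, then faces library compounds up to 110 uM for another 30 min; AlphaScreen beads added, 20 min dark incubation, luminescence read.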
JMJD2A Tudor inh: qHTS Assay for Inhibitors of JMJD2A-Tudor Domain | AID 504339, 2011 | Lysine-specific demethylase 4A (Homo sapiens), O75164 | Potency, µM (top dose mostly 114 µM), inactives show at the top dose activity change, negative = inhibition, actives largely listed as inhibitors | AlphaScreen JMJD2A-Tudor / H3K4me3 peptide binding | 4.4% of 390,000 active; also: potency is read from the fitted curve at half-maximal effect; % is scaled to controls: 0 for no effect and ±100 for the full control effect; nearly all actives have a fitted effect of over 50% in size
HP1b binding inh: HTS for Inhibitors of HP1-beta Chromodomain Interactions with Methylated Histone Tails | 0.56% of 390,000 active | AID 540317, 2011 | AlphaScreen HP1-beta / biotin-H3K9me3 peptide binding | Potency, µM (highest dose often 114 µM), inactives show top-dose activity change, negative = inhibition, usual class: inhibitors; also: potency is read from the fitted curve at half-maximal effect; nearly all actives have a fitted effect of over 70% in size
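Compound inhibition of the preformed complex between 50 nM HP1-beta and 50 nM biotinylated H3K9me3 peptide was read by AlphaScreen. Buffer was PBS pH 7.4 with 0.01% Tween-20. Incubations ran 30 min at room temperature, with 10 ug/mL donor/acceptor beads.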
* marks the source's active call; other numbers are inactive results; ? = inconclusive; . = no result given; ! = not active in a repeat; [ ] = dose if it differs, or a comment. An excerpt weighted towards active compounds, which were near 5.3% of everything screened. Unless noted, calls follow the shape of the dose curve; as a rule, active = well fitted inhibition curve with a large enough effect; inconclusive = small, poorly fitted or top-dose-only effect; inactive = no such curve, though single readings can be large or run the other way.

SMILES | CtBP-E1A inh | Six1-Eya2 inh | TDP1 block | BAZ2B block | JMJD2A Tudor inh | HP1b binding inh
COc1ccc(OC)c(NC(=O)CCn2cccc2)c1 | 1 | -13 | 6% | 50µM* | -30% | -16%
COC(=O)c1sccc1S(=O)(=O)Nc1ccc(S(N)(=O)=O)cc1 | -25 | -2 | 6% | -4% | -9% | -15%
CCOC(=O)CCCc1sc(N)nc1-c1[nH]c(=O)[nH]c1C | -22 | ? | 4% | 6.3µM* | 2.2µM* | ?
CSc1nc(C(=O)N2CCc3c([nH]c4ccccc34)C2c2ccccn2)cs1 (stereo unspecified) | -10 | -13 | 5% | 32µM* | 50µM* | -19%
CCc1ccc(OCC(=O)c2c(O)c3ccccc3oc2=O)cc1 | -18 | 4 | -5% | ? | -11% | 27%
COc1ccc(C(=O)NCC(c2cccnc2)N2CCN(c3ccccc3F)CC2)cc1OC (stereo unspecified) | . | . | 3% | -12% | -18% | 5%
COc1ccc(/C=N\N2CCN(Cc3ccccc3Cl)CC2)cc1 | . | -16 | 13% | ? | ? | -13%
COc1ccccc1NS(=O)(=O)c1ccc(C)c(C(=O)N2CCN(c3ccc(O)cc3)CC2)c1 | -3 | -6 | 6% | . | 28µM* | -34%
N[C@@H](CO)C(=O)NNCc1ccc(O)c(O)c1O | . | . | 5% | . | . | .
CN(C)c1ccc(C(CNS(=O)(=O)c2ccc(Cl)cc2)N2CCCC2)cc1 (stereo unspecified) | . | . | 6% | 32µM* | 50µM* | ?
Cc1ccc(NC(=O)C(=O)NCC(c2cccnc2)N2CCN(Cc3ccccc3)CC2)cc1 (stereo unspecified) | . | . | 5% | 0% | -4% | 57%
COc1ccccc1OCC(O)CN1CCN(CC(=O)Nc2c(C)cccc2C)CC1 (stereo unspecified) | 2 | 2 | 7%[56.1 µM] | 0% | 89µM*! | 19%
C[n+]1ccccc1/C=C/c1ccc(C#N)cc1 | 3 | 3 | . | 45µM* | 22µM* | ?
Cc1cc(Cl)ccc1NC(=O)CCC(=O)N/N=C/c1cc([N+](=O)[O-])ccc1O | -26 | ? | 2% | 6% | 1% | 28%
CC(C)c1ccc2[nH]c(O)c(N=NC(=O)c3cccc(S(=O)(=O)Nc4ccccc4Cl)c3)c2c1 | -20 | ? | -1% | 2% | -11% | 9%
O=C1NC(=S)N/C1=C\c1ccccc1OCc1ccc(C(=O)O)cc1 | -12 | -18 | 0% | -1% | 79µM* | -8%
CC1=C(c2ccc(C(C)C)cc2)S(=O)(=O)NC1=NCc1ccc(OC(C)C)cc1 | . | . | 0% | -8% | -13% | 33%
Cc1cc2c(=Cc3ccc(N(C)C)cc3)c3ccccc3n2[n+]1C | -66* | 0 | . | . | 45µM* | 32µM*
Cc1ccc(CCNc2ncnc3onc(C)c23)cc1 | . | . | -4% | 14%[57.1 µM] | 11% | 41%
Cc1cccc(-c2nc(C)c(CCNC(=O)C(=O)Nc3cccc(Cl)c3C)s2)c1 | . | . | 1% | 3% | 0% | 22%[57 µM]
O=C(OCC#CCSc1nnc(-c2cccc3ccccc23)o1)C1CCC1 | . | . | . | . | 101% | .
COc1ccc(N/C(C)=C/C(=O)c2ccccc2)cc1 | -8 | -4 | 10% | ? | ? | ?
CCC(=O)[C@]12O[C@@]3(C4C(=O)OCCC41)N(CC)C(C)=C(C(=O)OC)C(c1ccccc1)N3C2=O (stereo partly specified) | . | . | -1%[21 µM] | . | . | .
COc1ccc(-c2nc3ccccn3c2NCc2ccc3c(c2)OCO3)cc1 | -3 | -18 | 0% | 50µM* | ? | -7%
CCOC(=O)c1c[nH]n(-c2ccc(C)cc2)c1=O | 0 | -4 | -8% | -46% | -15% | 40%
SMILES | CtBP-E1A inh | Six1-Eya2 inh | TDP1 block | BAZ2B block | JMJD2A Tudor inh | HP1b binding inh
O=C(Nc1nnc2n1CCS2)c1ccco1 | ? | ? | 1% | 13µM* | 1.6µM* | 20%[57 µM]
O=C(NCCc1ccc(Cl)cc1)c1ccc(CS(=O)(=O)Cc2ccccc2F)o1 | . | . | -1% | -1% | -11% | 32%
CCOc1ccc(-c2noc(CCC(=O)NCCc3ccccc3)n2)cc1OC | -65* | 7 | . | -5% | -3% | 15%
Nc1ccc(C(=O)N/N=C\c2cc(N=Nc3cccc4ccccc34)ccc2O)cc1 | ? | -21 | 11% | 45µM* | ? | ?
CN1CCN(c2nc3ccccc3nc2C(C#N)C(=O)OC2CCCCC2)CC1 (stereo unspecified) | -13 | -6 | 4% | 56µM* | -34% | -7%
Cc1c(C(=O)Nc2ccc(F)cc2F)nnn1-c1ccccc1Br | . | . | 9% | 0% | -5% | 53%
O=C1/C(=C/c2ccc(O)cc2)SC(=S)N1Cc1cccnc1 | -2 | 10 | 2% | -1% | -5% | 10%
O=C1/C(=C/c2cccc(Cl)c2)CSc2sccc21 | 13 | 0 | -6% | 49% | 45% | 92%
COc1cc(/C=N/NC(=O)c2ccccn2)cc2c1OCO2 | -9 | -17 | -5% | 50µM* | ? | 41%
CCNC(=S)N/N=C/c1ccc(F)cc1 | . | . | 5% | -22% | . | .
COCC1CCN(Cc2cn(Cc3ccccc3)nc2-c2cc3ccccc3o2)CC1 | -9 | -4 | -2% | 56µM* | -19% | 38%
CCOC(=O)c1cc(C#N)c(SCC(=O)Nc2ccc(C(C)=O)cc2)[nH]c1=O | -9 | -11 | . | -24% | 2% | 20%
O=C(O)c1ccc2c(c1Nc1ccccc1)C(=O)c1ccccc1C2=O | ? | -66* | -3% | ? | 50µM* | 40µM*
Cc1ccccc1N=C1NC(=O)/C(=C/c2cccn2-c2cccc(C(=O)O)c2)S1 | 5 | -16 | ? | 40µM* | 50µM* | ?
CCCCC#Cc1nc(N)c2ncn([C@@H]3O[C@H](C(=O)NCC)[C@@H](O)[C@H]3O)c2n1 | . | . | -11%[56.1 µM] | . | . | .
Nc1ccc2c(c1)Cc1cc(N)c(Cl)cc1-2 | -24 | -18 | . | . | 45µM* | ?
Cc1ccn2c(-c3n[nH]c(=S)n3Cc3ccccc3)c(C)nc2c1 | -3 | 6 | 3% | -7% | 3.5µM* | ?
CSCC[C@H](NC(=O)OC(C)(C)C)C(=O)N/N=C/c1cccc2cccnc12 | -75* | ? | 3% | ? | ? | 40%
Cc1ccnc(NC(=O)/C=C/c2ccccc2[N+](=O)[O-])c1 | . | . | 1% | 56µM* | . | .
